# Records with an inconclusive call do not appear. A call without a number means that no potency is given here. Calls of active or inactive are those of the source. The call rests on the fitted dose curve; in most records, active means well fitted cell-killing curve with a large enough effect in the repeat runs; inconclusive means weak or mixed curves, or effect the other way; inactive means no such curve, though single readings can be large or run the other way.
# Experiment: qHTS assay to identify small molecule agonists of the RXR signaling pathway - cell viability counter screen (AID 1159529); further: nearly all actives have a fitted effect of over 50% in size
# Details: RXR-alpha-bla HEK293T viability, CellTiter-Glo, 16 h; series mostly up to 76.8 µM
# From the text: National Center for Advancing Translational Sciences [NCATS]
# NIH Chemical Genomics Center [NCGC]
# U.S. Environmental Protection Agency [EPA]
# National Institutes of Environmental Health Sciences [NIEHS]
# National Toxicology Program [NTP]
# U.S. Food and Drug Administration [FDA]
# The Retinoid X receptor (RXR), a nuclear hormone receptor expressed in liver, spleen, placenta, epidermis, central nervous system. These receptors are able to form homo and heterodimers with other nuclear receptors and due to this heterodimerizing ability, RXR functions as master regulators producing diverse physiological effects. Three subtypes of RXR exist; alpha, beta and gamma. Retinoid X receptor alpha (RXR-alpha) has potential roles in metabolic signaling pathways, skin alopecia, dermal cysts, cardiac development, insulin sensitization etc. Therefore screening environmental chemicals on RXR-alpha signaling can be used for the studies focused on such therapeutic applications. For quantification of RXR-alpha ligands signaling, GeneBLAzer RXR alpha-UAS-bla HEK 293T (Life Technologies, Carlsbad, CA) cells containing a beta-lactamase reporter-gene under control of Retinoid X receptor-alpha response element were used to screen Tox21 10K library. The cytotoxicity of the Tox21 compound library against the RXR-alpha HEK 293T cell line was tested in parallel by measuring cell viability using CellTiter-Glo assay (Promega Corporation, Madison, WI) in the same wells.
# Tox21 Assay Protocol Summary:
# RXR-alpha HEK 293T cells were dispensed at 2,000 cells/6 uL of assay medium containing 2% charcoal-stripped FBS using a Multidrop Combi (ThermoFisher Scientific, Waltham, MA) dispenser. The assay was performed in black wall/clear-bottom 1536-well plates (Greiner Bio-One North America Inc. Monroe, NC). Tetraoctyl ammonium bromide was used as a positive control in the cytotoxicity screen. After the assay plates were incubated at 37 C and 5% CO2 for 5 hr, 23 nL of compounds dissolved in DMSO, positive control or DMSO only were transferred to the assay plate by a Pintool station (Kalypsys, San Diego, CA). The assay plates were incubated at 37 C and 5% CO2 for 16 hr. One uL of LiveBLAzer B/G FRET substrate (Life Technologies) was added using a Flying Reagent Dispenser (FRD) (Aurora Discovery, San Diego, CA) and the plates were incubated at room temperature for 2 hr. Fluorescence intensity (405 nm excitation, 460/530 nm emission) was measured using an Envision plate reader (PerkinElmer, Shelton, CT). For cytotoxicity, 4 uL/well of CellTiter-Glo reagent was added into the assay plates using an FRD. After 30 min incubation at room temperature, the luminescence intensity was measured using a ViewLux plate reader (PerkinElmer).
# Potency means the concentration at half of the fitted maximal effect.
row,SMILES,Potency
1,CC(C)=CCC1C(=O)N(c2ccccc2)N(c2ccccc2)C1=O,inactive
2,CC1(C)O[C@@H]2C[C@H]3[C@@H]4C[C@H](F)C5=CC(=O)C=C[C@]5(C)[C@H]4[C@@H](O)C[C@]3(C)[C@]2(C(=O)CO)O1,inactive
3,CC(=O)N/N=C/c1ccc([N+](=O)[O-])o1,inactive
4,C[C@@H](O)[C@H]1C(=O)N2C(C(=O)O)=C([C@H]3CCCO3)S[C@H]12,inactive
5,O=C(O)C[C@H](NC(=O)OCc1ccccc1)C(=O)O,inactive
6,CC(CO)CO,inactive
7,CN1C(=O)OC(C)(C)C1=O,inactive
8,CCCCCCCC/C=C\CCCCCCCCCCCC(=O)O,inactive
9,CC=C(Cl)Cl,inactive
10,CCOC(=O)OC(C)OC(=O)[C@@H]1N2C(=O)[C@@H](NC(=O)[C@H](N)c3ccccc3)[C@H]2SC1(C)C (stereo not given in full),inactive
11,C[C@@H](O[C@H]1OCCN(Cc2n[nH]c(=O)[nH]2)[C@H]1c1ccc(F)cc1)c1cc(C(F)(F)F)cc(C(F)(F)F)c1,19 µM (active)
12,N#CCCN(CCO)CCO,inactive
13,Nc1cccc2c1CN(C1CCC(=O)NC1=O)C2=O (stereo not given),inactive
14,CCCCCCC(C)(C)C(=O)O,inactive
15,CC1(C)S[C@@H]2[C@H](NC(=O)C(c3ccccc3)S(=O)(=O)O)C(=O)N2[C@H]1C(=O)O (stereo not given in full),inactive
16,COc1ccccc1N1CCN(CC(O)COc2cccc3ccccc23)CC1 (stereo not given),12 µM (active)
17,CCOC(=O)c1ccc(O)c(O)c1,inactive
18,C=C(C)C(=O)OCCCCCCCCCCCCC,inactive
19,NC1[C@H]2CN(c3nc4c(cc3F)c(=O)c(C(=O)O)cn4-c3ccc(F)cc3F)C[C@@H]12 (stereo not given in full),inactive
20,C[C@@H]1CN(CCCn2c3ccccc3c3ccccc32)C[C@H](C)N1,23.9 µM (active)

row,SMILES,Potency
1,O=C1NCCN1CCO,inactive
2,CCC(C)COC(C)=O (stereo not given),inactive
3,C=CC(=O)[O-].C=CC(=O)[O-].[Zn+2],inactive
4,O=C(Cn1ccnc1[N+](=O)[O-])NCCO,inactive
5,CC(CCC(=O)O)C(=O)O (stereo not given),inactive
6,C(=C\c1ccccc1)/c1ccccc1,inactive
7,CCCCOc1ccc(OCCCN2CCOCC2)cc1,inactive
8,Nc1nnc(-c2ccc([N+](=O)[O-])o2)o1,inactive
9,C1COC1,inactive
10,C[C@@H]1CC(=O)NN=C1c1ccc(NN=C(C#N)C#N)cc1,inactive
11,CC(C)C(O)(c1ccc(OC(F)(F)F)cc1)c1cncnc1 (stereo not given),inactive
12,CCCCCCCCCI,inactive
13,O=c1[nH]ncc2ccccc12,inactive
14,CCOC(C)=O,inactive
15,c1ccc(C[n+]2cccc3ccccc32)cc1,inactive
16,Cc1cc2c(OCC(CNC(C)(C)C)OC(=O)c3ccccc3)cccc2[nH]1 (stereo not given),inactive
17,CN1CC(=O)N2[C@H](c3ccc4c(c3)OCO4)c3[nH]c4ccccc4c3C[C@@H]2C1=O,inactive
18,CCC(OCCCOC)OC(C)=O (stereo not given),inactive
19,OC1(c2ccccc2)CCNCC1,inactive
20,O=C(O)c1cccc(-c2noc(-c3ccccc3F)n2)c1,inactive
